Source: PubChem BioAssay (NCATS)
Results filed as inconclusive are left out. Entries that show only a call come without a potency. Some compounds were tested as several samples or in several runs, with calls that do not always agree. Activity calls are given as the source filed them. Unless noted, calls follow the shape of the dose curve; as a rule, active = well fitted curve in the direction sought with a large enough effect; inconclusive = small, poorly fitted or top-dose-only effect, or another doubt; inactive = no such curve, though single readings can be large; an effect the other way counts as inactive or inconclusive.

Key:
[1] = biological target: Beta-2 adrenergic receptor (Homo sapiens) (UniProt P07550); test: qHTS validation assay of beta-arrestin-biased ligands of beta2-adrenergic receptor (AID 485366)
Beta-2 adrenergic receptor (Homo sapiens), sequence (P07550 whole entry, looked up): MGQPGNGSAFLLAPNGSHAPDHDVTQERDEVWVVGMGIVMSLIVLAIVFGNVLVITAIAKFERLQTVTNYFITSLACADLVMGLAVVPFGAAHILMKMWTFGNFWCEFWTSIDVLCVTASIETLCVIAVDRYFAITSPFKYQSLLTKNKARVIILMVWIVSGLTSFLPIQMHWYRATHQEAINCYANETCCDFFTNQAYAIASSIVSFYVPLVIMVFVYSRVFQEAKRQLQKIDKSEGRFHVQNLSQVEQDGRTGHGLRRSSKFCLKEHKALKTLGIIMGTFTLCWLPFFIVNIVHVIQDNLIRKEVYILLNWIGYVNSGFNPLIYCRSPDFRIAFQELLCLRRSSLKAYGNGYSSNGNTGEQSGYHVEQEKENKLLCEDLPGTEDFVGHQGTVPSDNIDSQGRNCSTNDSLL
Outline: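 Luminescence from a tTA-responsive luciferase, induced when recombinant beta-arrestin is recruited to recombinant beta2-AR, served as the agonism signal. Cells were exposed to compound for 18 hr at 37 degrees C; titrations spanned up to 46 microM.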

[2] = Quantitative high throughput screen for delayed death inhibitors of the malarial parasite plastid, 96 hour incubation (AID 488745); also: nearly all actives have a fitted effect of over 70% in size; also: potency is read from the fitted curve at half-maximal effect
Outline: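 Growth of reporter-bearing P. falciparum in red cells is measured after 96 h with compound, covering two erythrocytic cycles. Luminescence from the integrated luciferase serves as the growth signal.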

[3] = Quantitative high throughput screen for delayed death inhibitors of the malarial parasite plastid, 48 hour incubation (AID 488752); also: nearly all actives have a fitted effect of over 65% in size; also: potency is read from the fitted curve at half-maximal effect
Outline: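 One parasite generation (48 h, 37 C, 5% CO2) of luciferase-reporter P. falciparum in erythrocytes is run with test compound; decreased luminescence indicates inhibited growth.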

[4] = biological target: Thioredoxin reductase 1, cytoplasmic (Rattus norvegicus) (UniProt O89049); test: qHTS Assay for Substrates of Mammalian Selenoprotein Thioredoxin Reductase 1 (TrxR1) (AID 488772);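 also: NADPH fluorescence in the first read after selenite addition and not the 8 min delta; series mostly up to about 57 µM; a drop in NADPH fluorescence below the no-compound background marks a TrxR1 substrate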
Thioredoxin reductase 1, cytoplasmic (Rattus norvegicus), sequence (O89049 whole entry, looked up): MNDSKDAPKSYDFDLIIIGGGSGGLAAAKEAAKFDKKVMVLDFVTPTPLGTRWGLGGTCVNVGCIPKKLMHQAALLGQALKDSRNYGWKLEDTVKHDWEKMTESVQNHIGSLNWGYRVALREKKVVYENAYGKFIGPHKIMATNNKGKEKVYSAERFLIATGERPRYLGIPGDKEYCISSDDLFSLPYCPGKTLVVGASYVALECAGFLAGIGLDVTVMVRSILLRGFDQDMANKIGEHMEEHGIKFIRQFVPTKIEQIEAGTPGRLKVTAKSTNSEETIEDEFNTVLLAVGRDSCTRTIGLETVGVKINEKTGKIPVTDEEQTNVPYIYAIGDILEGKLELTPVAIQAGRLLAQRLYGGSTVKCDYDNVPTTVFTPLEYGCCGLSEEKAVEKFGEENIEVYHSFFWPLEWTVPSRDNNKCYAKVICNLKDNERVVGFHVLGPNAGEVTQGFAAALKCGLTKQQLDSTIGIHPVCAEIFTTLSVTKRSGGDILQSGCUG
Outline: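 Quantitative HTS in Tris-HCl buffer at pH 7.5 with EDTA and Tween-20, using rat TrxR1, 400 uM NADPH and 400 uM selenite (final). A fall in initial NADPH fluorescence relative to background marked substrate behaviour.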

[5] = biological target: Thioredoxin reductase 1, cytoplasmic (Rattus norvegicus) (UniProt O89049); test: qHTS Assay for Inhibitors of Mammalian Selenoprotein Thioredoxin Reductase 1 (TrxR1) (AID 488773); settings: Potency: inhibition; also: nearly all actives have a fitted effect of over 40% in size; also: potency is read from the fitted curve at half-maximal effect
Outline: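 Steps: enzyme (90 nM) plus NADPH (400 uM final), 5 min at ~22 deg C; compound added, 15 min; selenite (400 uM final) added; fluorescence followed for 8 min. Concentration-response curves derived from the normalized delta values.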

[6] = biological target: Flap endonuclease 1 (Homo sapiens) (UniProt P39748); test: qHTS Validation Assay for the Inhibitors of Human Flap endonuclease 1 (FEN1) (AID 488816)
Flap endonuclease 1 (Homo sapiens), sequence (P39748 whole entry, looked up): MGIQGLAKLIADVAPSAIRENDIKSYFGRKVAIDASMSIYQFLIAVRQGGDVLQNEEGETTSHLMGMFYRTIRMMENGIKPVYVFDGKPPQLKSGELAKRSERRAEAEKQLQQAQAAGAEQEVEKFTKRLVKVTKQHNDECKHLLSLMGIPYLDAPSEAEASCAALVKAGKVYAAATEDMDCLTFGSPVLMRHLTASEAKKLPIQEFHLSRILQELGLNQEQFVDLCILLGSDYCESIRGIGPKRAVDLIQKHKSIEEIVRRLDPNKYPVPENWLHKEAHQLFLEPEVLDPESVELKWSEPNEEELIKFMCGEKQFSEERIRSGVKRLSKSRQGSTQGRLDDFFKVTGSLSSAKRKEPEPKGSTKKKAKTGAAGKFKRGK
Outline: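 Readings taken at 0 and 15 min after starting the reaction with 50 nM (final) substrate supplied the signal. Compounds had first sat with 10 nM FEN1 reagent for 15 min at room temperature. Values come from Hill-equation concentration-response fits.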

[7] = biological target: M-phase phosphoprotein 8 (Homo sapiens) (UniProt Q99549); test: qHTS Validation Assay for Inhibitors for MPP8 Chromodomain Interactions with Methylated Histone Tails (AID 488949); also: nearly all actives have a fitted effect of over 55% in size; also: potency is read from the fitted curve at half-maximal effect
Outline: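 AlphaScreen read-out: streptavidin donor and nickel chelate acceptor beads (final 10 ug/mL), 30 min in the dark at RT. Complex of 50 nM MPP8 and 50 nM b-H3(1-18)K9me3 peptide had been exposed to compounds for 30 min beforehand.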

[8] = biological target: Chromobox protein homolog 1 (Homo sapiens) (UniProt P83916); test: qHTS Validation Assay for Inhibitors of HP1-beta Chromodomain Interactions with Methylated Histone Tails (AID 488953);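 also: loss of AlphaScreen luminescence from HP1-beta binding biotinylated H3K9me3 peptide; series mostly up to about 110 µM; nearly all actives have a fitted effect of over 50% in size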
Chromobox protein homolog 1 (Homo sapiens), sequence (P83916 whole entry, looked up): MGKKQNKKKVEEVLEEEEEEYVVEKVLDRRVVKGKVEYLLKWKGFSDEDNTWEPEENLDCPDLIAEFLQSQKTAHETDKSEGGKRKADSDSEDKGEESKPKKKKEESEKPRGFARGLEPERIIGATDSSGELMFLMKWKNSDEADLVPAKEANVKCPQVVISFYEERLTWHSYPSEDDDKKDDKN
Outline: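 Measured as loss of AlphaScreen luminescence from streptavidin donor and nickel acceptor beads (10 ug/mL final) bridging HP1-beta and biotin-H3(1-18)K9me3, each 50 nM. Compounds met the preassembled complex for 30 min at RT.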

[9] = biological target: Methanococcus maripaludis chaperonin (MmCpn) (UniProt Q6LX38); test: High-Throughput Screening for Modulators of Cytosolic Chaperonin Activity: MmCpn Primary Screen (AID 488978);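 also: 50 nM MmCpn enzyme hydrolysing 30 µM ATP at 37 °C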
Methanococcus maripaludis chaperonin (MmCpn), sequence (Q6LX38 1-543): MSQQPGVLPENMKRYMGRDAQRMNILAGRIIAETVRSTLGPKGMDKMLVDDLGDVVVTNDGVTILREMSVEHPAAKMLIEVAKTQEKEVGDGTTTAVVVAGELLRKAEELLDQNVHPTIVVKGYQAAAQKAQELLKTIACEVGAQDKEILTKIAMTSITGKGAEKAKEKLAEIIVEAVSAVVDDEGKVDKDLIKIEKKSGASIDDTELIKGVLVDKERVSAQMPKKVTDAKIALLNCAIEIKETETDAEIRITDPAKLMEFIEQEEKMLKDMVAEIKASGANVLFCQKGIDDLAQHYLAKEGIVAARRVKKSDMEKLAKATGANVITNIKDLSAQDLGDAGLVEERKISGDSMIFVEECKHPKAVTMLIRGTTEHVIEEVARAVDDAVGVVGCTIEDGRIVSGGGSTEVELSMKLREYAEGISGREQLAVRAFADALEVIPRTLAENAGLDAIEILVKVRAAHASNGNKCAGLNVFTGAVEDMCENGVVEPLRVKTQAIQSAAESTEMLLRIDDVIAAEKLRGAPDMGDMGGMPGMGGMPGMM
Outline: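 ADP formation read by HTRF Transcreener, 665/590 nm emission after 320 nm excitation. Enzyme: archaeal chaperonin at 50 nM final; substrate ATP 30 uM final; 10 min, 37C, after 5 min compound preincubation at RT.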

[10] = biological target: Thyrotropin receptor (Homo sapiens) (UniProt P16473); test: qHTS Assay for Antagonists of the Thyroid Stimulating Hormone Receptor (AID 488980); also: series mostly up to about 58 µM
Thyrotropin receptor (Homo sapiens), sequence (P16473 whole entry, looked up): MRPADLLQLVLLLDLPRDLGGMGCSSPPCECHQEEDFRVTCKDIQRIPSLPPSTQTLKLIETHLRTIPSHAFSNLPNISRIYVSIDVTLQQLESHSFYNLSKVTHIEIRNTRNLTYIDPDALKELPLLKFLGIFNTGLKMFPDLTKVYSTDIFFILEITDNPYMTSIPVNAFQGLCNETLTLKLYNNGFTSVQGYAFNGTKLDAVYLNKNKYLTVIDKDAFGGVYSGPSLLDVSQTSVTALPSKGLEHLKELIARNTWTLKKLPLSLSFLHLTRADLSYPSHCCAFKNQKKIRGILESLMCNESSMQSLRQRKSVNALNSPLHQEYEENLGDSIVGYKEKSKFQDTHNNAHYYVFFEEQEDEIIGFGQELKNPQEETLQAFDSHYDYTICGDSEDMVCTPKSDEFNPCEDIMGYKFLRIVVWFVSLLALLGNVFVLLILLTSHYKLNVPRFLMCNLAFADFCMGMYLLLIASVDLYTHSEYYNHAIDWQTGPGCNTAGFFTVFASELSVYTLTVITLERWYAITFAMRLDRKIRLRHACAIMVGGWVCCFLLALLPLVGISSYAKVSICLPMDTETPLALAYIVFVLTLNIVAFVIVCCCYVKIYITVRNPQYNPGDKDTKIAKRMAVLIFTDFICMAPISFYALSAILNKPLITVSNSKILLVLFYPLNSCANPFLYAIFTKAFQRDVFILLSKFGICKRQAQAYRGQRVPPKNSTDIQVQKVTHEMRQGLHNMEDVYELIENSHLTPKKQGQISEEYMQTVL
Outline: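 TSHR-HEK293 cells; 70 uM RO 20-1724 PDE inhibitor; compound + EC80 TSH (4 nM final); anti-cAMP cryptate antibody/cAMP-d2 in lysis buffer, 30 min RT; HTRF 665/620 nm read.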

[11] = biological target: D(1A) dopamine receptor (Homo sapiens) (UniProt P21728); test: HTS Assay for Allosteric Agonists of the Human D1 Dopamine Receptor: Primary Screen for Agonists (AID 488981); also: potency is read from the fitted curve at half-maximal effect
Outline: (§1)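 Calcium flux in an inducible, force-coupled HEK293 Trex D1 line (overnight at 30 C): agonist mode is the 180 s kinetic read after compound; potentiator mode is the following 180 s read after dopamine at EC20.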

[12] = Validation screen for small molecules that induce genotoxicity in human embryonic kidney (HEK293T) cells expressing luciferase-tagged ELG1 (AID 493106)
Outline: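 Reporter-gene quantitative HTS in HEK293T cells carrying luciferase-tagged ELG1, whose level climbs under genotoxic stress. Compound exposure lasts 16 hr at 37 °C before luciferase detection.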

[13] = biological target: ATPase family AAA domain-containing protein 5 (Homo sapiens) (UniProt Q96QE3); test: Validation screen for small molecules that inhibit ELG1-dependent DNA repair in human embryonic kidney (HEK293T) cells expressing luciferase-tagged ELG1 (AID 493107);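 also: cells co-treated with the DNA-damaging agent 5-fluorouridine alongside compound; series mostly up to about 46 µM; inhibitors lower the ELG1-luciferase luminescence signal; nearly all actives have a fitted effect of over 70% in size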
ATPase family AAA domain-containing protein 5 (Homo sapiens), sequence (Q96QE3 whole entry, looked up, the tested form may be a part): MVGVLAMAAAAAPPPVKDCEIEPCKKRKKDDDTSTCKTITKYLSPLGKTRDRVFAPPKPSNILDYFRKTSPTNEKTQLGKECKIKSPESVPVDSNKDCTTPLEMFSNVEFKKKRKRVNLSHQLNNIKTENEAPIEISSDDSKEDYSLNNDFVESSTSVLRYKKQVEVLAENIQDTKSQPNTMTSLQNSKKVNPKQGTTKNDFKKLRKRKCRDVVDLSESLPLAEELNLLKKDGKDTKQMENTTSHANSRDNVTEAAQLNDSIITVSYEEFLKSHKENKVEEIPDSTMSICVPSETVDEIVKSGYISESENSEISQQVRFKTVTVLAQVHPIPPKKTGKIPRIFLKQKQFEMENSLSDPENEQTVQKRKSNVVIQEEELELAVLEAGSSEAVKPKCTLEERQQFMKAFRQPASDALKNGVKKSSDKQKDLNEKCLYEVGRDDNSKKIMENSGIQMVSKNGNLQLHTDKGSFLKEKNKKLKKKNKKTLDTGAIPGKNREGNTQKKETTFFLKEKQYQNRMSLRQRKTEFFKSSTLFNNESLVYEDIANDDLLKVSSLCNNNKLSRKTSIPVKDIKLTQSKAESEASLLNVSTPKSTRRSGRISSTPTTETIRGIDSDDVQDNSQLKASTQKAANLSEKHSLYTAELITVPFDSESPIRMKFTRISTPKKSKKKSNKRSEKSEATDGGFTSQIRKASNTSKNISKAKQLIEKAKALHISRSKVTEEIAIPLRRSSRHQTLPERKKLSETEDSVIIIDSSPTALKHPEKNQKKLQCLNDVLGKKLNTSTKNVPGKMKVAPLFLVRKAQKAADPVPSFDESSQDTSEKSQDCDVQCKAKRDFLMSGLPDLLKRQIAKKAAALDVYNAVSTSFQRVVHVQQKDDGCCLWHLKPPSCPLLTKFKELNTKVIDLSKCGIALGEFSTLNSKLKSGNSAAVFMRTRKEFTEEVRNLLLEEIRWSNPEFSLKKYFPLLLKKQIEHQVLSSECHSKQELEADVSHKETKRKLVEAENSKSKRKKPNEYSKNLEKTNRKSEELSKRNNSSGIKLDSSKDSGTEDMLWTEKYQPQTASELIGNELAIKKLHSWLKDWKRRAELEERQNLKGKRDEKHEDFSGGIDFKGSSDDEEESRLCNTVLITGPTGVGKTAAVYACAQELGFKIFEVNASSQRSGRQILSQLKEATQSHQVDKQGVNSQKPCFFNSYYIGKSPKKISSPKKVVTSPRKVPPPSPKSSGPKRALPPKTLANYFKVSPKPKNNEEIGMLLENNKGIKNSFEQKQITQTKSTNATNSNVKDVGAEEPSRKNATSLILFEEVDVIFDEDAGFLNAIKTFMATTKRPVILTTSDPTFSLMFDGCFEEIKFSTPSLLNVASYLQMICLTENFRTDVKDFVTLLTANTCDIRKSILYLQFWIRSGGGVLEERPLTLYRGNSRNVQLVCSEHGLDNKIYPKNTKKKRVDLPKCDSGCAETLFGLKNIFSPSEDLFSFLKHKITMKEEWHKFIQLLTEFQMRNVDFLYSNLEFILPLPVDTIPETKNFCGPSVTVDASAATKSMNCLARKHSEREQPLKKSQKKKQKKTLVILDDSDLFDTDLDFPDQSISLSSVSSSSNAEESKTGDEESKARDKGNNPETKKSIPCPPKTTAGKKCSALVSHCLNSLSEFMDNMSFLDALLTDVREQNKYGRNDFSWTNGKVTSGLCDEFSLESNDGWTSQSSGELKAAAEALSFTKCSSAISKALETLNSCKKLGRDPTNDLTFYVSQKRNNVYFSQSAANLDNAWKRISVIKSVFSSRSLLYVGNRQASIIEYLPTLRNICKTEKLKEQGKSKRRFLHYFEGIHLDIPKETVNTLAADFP
Outline: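 Quantitative HTS in HEK293T cells carrying luciferase-tagged ELG1, stimulated with 5-fluorouridine alongside compound for 16 hr. Loss of luciferase signal marks inhibition of ELG1 response.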

[14] = biological target: Thyrotropin-releasing hormone receptor (Homo sapiens) (UniProt P34981); test: qHTS for Small Molecule Agonists and Allosteric Enhancers of Human TRH Receptor: Validation Screen for Agonists (AID 493127;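 active = calcium activation more than 3 SD above the typical response in the agonist read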;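 also: intracellular calcium rise by fluo-8 fluorescence before TRH EC20 addition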); settings: TRH receptor agonist cell assay; at 2 µM; stronger effect = higher value
Thyrotropin-releasing hormone receptor (Homo sapiens), sequence (P34981 whole entry, looked up): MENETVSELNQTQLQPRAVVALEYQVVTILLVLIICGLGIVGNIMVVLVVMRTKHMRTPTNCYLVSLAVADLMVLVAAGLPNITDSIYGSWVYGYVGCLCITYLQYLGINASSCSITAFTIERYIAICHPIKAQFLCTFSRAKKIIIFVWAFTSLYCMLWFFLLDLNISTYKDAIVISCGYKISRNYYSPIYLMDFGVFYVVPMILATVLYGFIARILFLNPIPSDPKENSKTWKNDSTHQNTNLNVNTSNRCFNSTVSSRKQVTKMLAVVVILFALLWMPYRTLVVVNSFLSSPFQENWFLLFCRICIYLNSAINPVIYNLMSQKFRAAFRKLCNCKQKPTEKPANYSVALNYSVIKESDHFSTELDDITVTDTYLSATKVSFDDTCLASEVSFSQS
Outline: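 Gq-coupled calcium mobilization in TRHR cells after compound addition, monitored kinetically with fluo-8 dye on an FDSS reader.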

[15] = biological target: Transient receptor potential cation channel subfamily V member 1 (Homo sapiens) (UniProt Q8NER1); test: HTS Assay for Compounds that Act as Enhancers of the Vanilloid Receptor 1 (AID 488979)
Outline: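 Calcium influx kinetics via Fluo-8 (480/520 nm) in TRPV1-expressing cells, 2000/well cultured overnight at 35.5C. Compound-alone read 3 min (agonist phase), followed by EC20 capsaicin challenge for 2 min (enhancer phase).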

[16] = biological target: D(1A) dopamine receptor (Homo sapiens) (UniProt P21728); test: HTS Assay for Allosteric Agonists of the Human D1 Dopamine Receptor: Primary Screen for Potentiators (AID 488982); also: potency is read from the fitted curve at half-maximal effect
Outline: as §1

[17] = biological target: D(1A) dopamine receptor (Homo sapiens) (UniProt P21728); test: HTS Assay for Allosteric Agonists of the Human D1 Dopamine Receptor: Primary Screen for Antagonists (AID 488983);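 also: calcium flux response to an EC80 dopamine challenge measured with no-wash dye; nearly all actives have a fitted effect of over 65% in size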
Outline: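 Screening of inducible HEK293 T-REx D1 cells: compound first, EC80 dopamine 180 s later, each phase read kinetically for calcium over 180 s.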

Compound	outcome [1]	Potency [2]	Potency [3]	outcome [4]	Potency [5]	Potency [6]	Potency [7]	Potency [8]	outcome [9]	outcome [10]	Potency [11]	Potency [12]	Potency [13]	activation [14]	outcome [15]	Potency [16]	Potency [17]
CCCCCC(O)CCCC(=O)O (stereo unspecified)	inactive	inactive	inactive	inactive	inactive	inactive	inactive	inactive	inactive	inactive	inactive	inactive	inactive	-0.375% (inactive)			
O=c1onc2cnc3ccccc3n12	inactive	inactive	inactive	inactive	inactive	inactive	inactive		inactive	inactive	inactive	inactive	inactive	0.875% (inactive)	inactive	inactive	inactive
CCCCCCCC/C=C\CCCCCCCC(=O)NCCc1ccc(O)c(O)c1	inactive	14.7 µM (active)	13.1 µM (active)			inactive	inactive		inactive	inactive	inactive			1.94% (inactive)		4.61 µM (active)	
Cc1cccc(C(=O)NCN2CCN(c3ccccc3C#N)CC2)c1	inactive	inactive	inactive	inactive		inactive	inactive	inactive	inactive	inactive	inactive	inactive		0.562% (inactive)	inactive	inactive	
CC[C@H](NC(=O)c1c(C)c(-c2ccccc2)nc2ccccc12)c1ccccc1	inactive	3.7 µM (active)		inactive	inactive	inactive	inactive	inactive	inactive	inactive	inactive	inactive	inactive	-8.62% (inactive)	inactive		inactive
C[C@@]1(C2CCCC2)Cc2cc(OCC(=O)O)c(Cl)c(Cl)c2C1=O	inactive		inactive	inactive	inactive	inactive	inactive	inactive	inactive	inactive	inactive	inactive	inactive	1.25% (inactive)	inactive	inactive	
COc1ccc2c(c1)CCC1C2CC[C@@]2(C)C1CC[C@@H]2NCCCCCCN1C(=O)C=CC1=O (stereo partly specified)	inactive	inactive	inactive	inactive	inactive				inactive	inactive	inactive	inactive	inactive	0.25% (inactive)	inactive	inactive	inactive
CC(C)(CO)Cc1cc(C(C)(C)C)c(O)c(C(C)(C)C)c1	inactive	inactive		inactive	inactive	inactive	inactive		inactive	inactive	15.8 µM (active)	inactive	inactive		inactive		inactive
Oc1cc(O)c2c(c1)O[C@H](c1ccc(O)c(O)c1)[C@@H](O)C2	inactive	inactive	inactive	inactive	inactive		inactive	inactive	inactive	inactive	inactive	inactive	inactive		inactive	inactive	inactive
CCN1C(=O)C=CC1=O	inactive		inactive	inactive	inactive	inactive	inactive		inactive	inactive	inactive		inactive		inactive	inactive	inactive
N[C@@H](CS(=O)O)C(=O)O	inactive	inactive	inactive	inactive	inactive		inactive	inactive	inactive	inactive	inactive	inactive	inactive	0.688% (inactive)	inactive	inactive	inactive
C=CCN1CCc2c(cc(O)c(O)c2Cl)C(c2ccccc2)C1 (stereo unspecified)	inactive	3.7 µM (active)		inactive		inactive	39.8 µM (active) and inactive		inactive	inactive		inactive	inactive	-5.75% (inactive)	inactive	inactive	
CN1CCCC1CCOC(C)(c1ccccc1)c1ccc(Cl)cc1 (stereo unspecified)	inactive	8.28 µM (active)	10.4 µM (active)	inactive	inactive		inactive		inactive	inactive	inactive	inactive		1.88% (inactive)			
CCC(=O)N1CCN(C(=O)c2ccccc2)CC1	inactive	inactive	inactive	inactive	inactive		inactive	inactive	inactive	inactive	inactive	inactive	inactive	1.38% (inactive)	inactive	inactive	inactive
O=c1ccc2c(OCCCCc3ccccc3)c3ccoc3cc2o1	inactive		inactive	inactive	inactive	inactive	inactive	inactive	inactive	inactive	inactive	inactive	inactive	-9.69% (inactive)	inactive	inactive	inactive
NC1(C(=O)O)CCc2cc(C(=O)O)ccc21 (stereo unspecified)	inactive	inactive	inactive	inactive	16.8 µM (active)		inactive	inactive	inactive	inactive	inactive	inactive	inactive	1.19% (inactive)	inactive	inactive	inactive
